From PubChem BioAssay (NCATS)
Results filed as inconclusive are left out. Calls of active or inactive are those of the source. Calls follow the shape of the dose curve; as a rule, active = well fitted cell-killing curve with a large enough effect; inconclusive = small, poorly fitted or top-dose-only effect, or effect the other way; inactive = no such curve, though single readings can be large or run the other way. Positions of bridges follow the written chain, without caps; N, C: chain ends. Non-standard residues stand in square brackets, D forms with d. Residues, ends and D or L forms follow the SMILES beside them. ξ: configuration not given here. *: point of attachment. Octanoyl(6-Me) = CCC(C)CCCCC(=O)*; ξThr(3R) = C[C@@H](O)C(N)C(=O)O; dDab = NCC[C@@H](N)C(=O)O; Dab = NCC[C@H](N)C(=O)O; Cbz = O=C(OCc1ccccc1)*

Assay: Quantitative High-Throughput drug screen in 47 multiple myeloma cell lines against the NCATS MIPE library collection: KMS11_JCRBsus cell viability assay (AID 1919873); also: nearly all actives have a fitted effect of over 50% in size;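 as to viability (% of control): 100% = DMSO-only wells and 0% = media-only wells without cells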
Settings: KMS11 myeloma viability, CellTiter-Glo ATP luminescence, 48 h; series mostly up to 45.8 µM; viability (% of control): at the top concentration
Summary of the method: (§1)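 Cells were exposed to library compounds for 48 hours, after which ATP was measured by CellTiter-Glo. Signal was taken as median relative luminescence units.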
Potency is read from the fitted curve at half-maximal effect.

| SMILES | Potency | viability (% of control) |
| --- | --- | --- |
| CC(=O)[C@]1(O)Cc2c(O)c3c(c(O)c2[C@@H](O[C@H]2C[C@H](N)[C@@H](O)[C@H](C)O2)C1)C(=O)c1ccccc1C3=O | 0.264 µM (active) | – |
| CC(C)NC[C@@H](C(=O)N1CCN(c2ncnc3c2[C@H](C)C[C@H]3O)CC1)c1ccc(Cl)cc1 | 4.69 µM (active) | – |
| CN(C)c1ccc2cc(C(=O)N[C@@H](CCCN=C(N)CCl)C(=O)NCc3ccccc3)ccc2c1 | 7.43 µM (active) | – |
| COc1cc(C(C)C)c(Oc2cnc(NC(CO)CO)nc2N)cc1I | – | 90% (inactive) |
| CC(C)C[C@@H](C=O)NC(=O)[C@H](CC(C)C)NC(=O)[C@H](CC(C)C)NC(=O)OCc1ccccc1 (Cbz-Leu-Leu-Leu-aldehyde) | 0.264 µM (active) | – |
| CC(=O)O[C@]1(C(C)=O)CC[C@H]2[C@@H]3C=C(C)C4=CC(=O)CC[C@]4(C)[C@@H]3CC[C@@]21C | – | 99.7% (inactive) |
| CCOC(=O)[C@@H](N)Cc1ccc(-c2cc(O[C@H](c3ccc(Cl)cc3-n3ccc(C)n3)C(F)(F)F)nc(N)n2)cc1 | 16.6 µM (active) | – |
| CC(C)C[C@H](NC(=O)CNC(=O)c1cc(Cl)ccc1Cl)B1OC(=O)CC(CC(=O)O)(C(=O)O)O1 (stereo not given in full) | 0.0418 µM (active) | – |
| C[C@H](NCc1ccc2c(c1)nc(NC(=O)c1ccc(-c3cn[nH]c3)s1)n2CCc1ccccc1)C(C)(C)C | 0.59 µM (active) | – |
| CC(C)(O)[C@H]1CC[C@@](C)([C@H]2[C@@H](O)C[C@@]3(C)[C@@H]4C[C@H](O[C@@H]5O[C@H](CO)[C@@H](O)[C@H](O)[C@@H]5O)[C@H]5C(C)(C)[C@@H](O[C@@H]6OC[C@@H](O)[C@H](O)[C@@H]6O)CC[C@@]56C[C@@]46CC[C@]23C)O1 | – | 110% (inactive) |
| COc1cc(OC)cc(-c2ccc3ncc4ccc(=O)n(-c5ccc(N6CCNCC6)c(C(F)(F)F)c5)c4c3c2)c1 | 2.64 µM (active) | – |
| O=C(O)CCCCCC(=O)NN=C1CCCC1 | – | 127% (inactive) |
| CNC(=O)c1ccc(Nc2cc(Nc3ccccc3S(=O)(=O)C(C)C)c3cc[nH]c3n2)nc1 | 2.64 µM (active) | – |
| O=C1c2c(O)cccc2[C@@H]([C@@H]2O[C@H](CO)[C@@H](O)[C@H](O)[C@H]2O)c2cc(CO)cc(O)c21 | – | 101% (inactive) |
| COc1cc2c(Nc3ccc(Cl)c(Cl)c3F)ncnc2cc1OCC1C[C@@H]2CN(C)C[C@H]2C1 | 5.9 µM (active) | – |
| CCOc1cc2c(c(F)c1OCC)C(=N)N(CC(=O)c1cc(N3CCOCC3)c(OC)c(C(C)(C)C)c1)C2 | 7.43 µM (active) | – |
| Cc1cnc(Nc2ccc(N3CCN(C)CC3)cc2)nc1Nc1cccc(S(=O)(=O)NC(C)(C)C)c1 | 1.32 µM (active) | – |
| CC(=O)C1=C(O)C=C2Oc3c(C(C)=O)c(O)c(C)c(O)c3C2(C)C1=O (stereo not given) | – | 92.8% (inactive) |
| COC[C@H](NC(=O)c1cnc(C)s1)C(=O)N[C@@H](COC)C(=O)N[C@@H](Cc1ccccc1)C(=O)[C@@]1(C)CO1 | 0.0187 µM (active) | – |
| CC[C@H]1OC(=O)[C@H](C)[C@@H](O[C@H]2C[C@@](C)(OC)[C@@H](O)[C@H](C)O2)[C@H](C)[C@@H](O[C@@H]2O[C@@H](C)C[C@H](N(C)C)[C@@H]2O)[C@](C)(O)C[C@@H](C)C(=O)[C@H](C)[C@@H](O)[C@]1(C)O | – | 111% (inactive) |
| CC(C)OC(=O)[C@H](C)N[P@](=O)(OC[C@H]1O[C@@H](n2ccc(=O)[nH]c2=O)[C@](C)(F)[C@H]1O)Oc1ccccc1 | – | 78.4% (inactive) |
| OCc1ccccc1O[C@@H]1O[C@H](CO)[C@H](O)[C@H](O)[C@H]1O | – | 109% (inactive) |
| COc1ccc(C(C)=O)c(O)c1 | – | 121% (inactive) |
| CC(=O)N[C@H]1[C@@H]([C@H](O)[C@H](O)CO)OC(C(=O)O)=C[C@@H]1N=C(N)N | – | 108% (inactive) |
| CN(C)CC(=O)N1CCC(c2ccc(NC(=O)c3ncc(C#N)[nH]3)c(C3=CCCCC3)c2)CC1 | 18.7 µM (active) | – |
| C=C1CCC2[C@](C)(CO)C(O)CC[C@]2(C)C1CC=C1C(=O)OCC1O (stereo not given in full) | – | 105% [at 92.2 µM] (inactive) |
| Cc1ncc(-c2ccnc(Nc3ccc(S(C)(=O)=O)cc3)n2)n1C(C)C | 2.09 µM (active) | – |

Assay: Quantitative High-Throughput drug screen in 47 multiple myeloma cell lines against the NCATS MIPE library collection: KMS28BM_JCRB cell viability assay (AID 1919874); also: nearly all actives have a fitted effect of over 35% in size
Settings: CellTiter-Glo ATP, 48 h; series mostly up to 45.8 µM; viability, % of control: at the top concentration
Summary of the method: as §1

| SMILES | Potency | viability, % of control |
| --- | --- | --- |
| CC(=O)[C@]1(O)Cc2c(O)c3c(c(O)c2[C@@H](O[C@H]2C[C@H](N)[C@@H](O)[C@H](C)O2)C1)C(=O)c1ccccc1C3=O | 0.148 µM (active) | – |
| CCC(C)CCCCC(=O)N[C@@H](CCN)C(=O)NC(C(=O)N[C@H](CCN)C(=O)N[C@@H]1CCNC(=O)C([C@@H](C)O)NC(=O)[C@@H](CCN)NC(=O)[C@@H](CCN)NC(=O)[C@@H](CC(C)C)NC(=O)[C@H](Cc2ccccc2)NC(=O)[C@H](CCN)NC1=O)[C@@H](C)O (stereo partly drawn) ({Octanoyl(6-Me)}-[Dab][ξThr(3R)][dDab][dDab][Dab]F[dL][dDab][dDab][ξThr(3R)]; lactam 4-C) | – | 122% (inactive) |
| CC(C)NC[C@@H](C(=O)N1CCN(c2ncnc3c2[C@H](C)C[C@H]3O)CC1)c1ccc(Cl)cc1 | 2.96 µM (active) | – |
| CN(C)c1ccc2cc(C(=O)N[C@@H](CCCN=C(N)CCl)C(=O)NCc3ccccc3)ccc2c1 | 7.43 µM (active) | – |
| COc1cc(C(C)C)c(Oc2cnc(NC(CO)CO)nc2N)cc1I | – | 106% (inactive) |
| CC(C)C[C@@H](C=O)NC(=O)[C@H](CC(C)C)NC(=O)[C@H](CC(C)C)NC(=O)OCc1ccccc1 (Cbz-Leu-Leu-Leu-aldehyde) | 0.235 µM (active) | – |
| CC(=O)O[C@]1(C(C)=O)CC[C@H]2[C@@H]3C=C(C)C4=CC(=O)CC[C@]4(C)[C@@H]3CC[C@@]21C | – | 125% (inactive) |
| CCOC(=O)[C@@H](N)Cc1ccc(-c2cc(O[C@H](c3ccc(Cl)cc3-n3ccc(C)n3)C(F)(F)F)nc(N)n2)cc1 | 18.7 µM (active) | – |
| CC(C)C[C@H](NC(=O)CNC(=O)c1cc(Cl)ccc1Cl)B1OC(=O)CC(CC(=O)O)(C(=O)O)O1 (stereo not given in full) | 0.0526 µM (active) | – |
| C[C@H](NCc1ccc2c(c1)nc(NC(=O)c1ccc(-c3cn[nH]c3)s1)n2CCc1ccccc1)C(C)(C)C | 0.833 µM (active) | – |
| CC(C)(O)[C@H]1CC[C@@](C)([C@H]2[C@@H](O)C[C@@]3(C)[C@@H]4C[C@H](O[C@@H]5O[C@H](CO)[C@@H](O)[C@H](O)[C@@H]5O)[C@H]5C(C)(C)[C@@H](O[C@@H]6OC[C@@H](O)[C@H](O)[C@@H]6O)CC[C@@]56C[C@@]46CC[C@]23C)O1 | – | 117% (inactive) |
| O=C(O)C=Cc1ccc(Cn2ccnc2)cc1 | – | 123% (inactive) |
| COc1cc(OC)cc(-c2ccc3ncc4ccc(=O)n(-c5ccc(N6CCNCC6)c(C(F)(F)F)c5)c4c3c2)c1 | 4.69 µM (active) | – |
| O=C(O)CCCCCC(=O)NN=C1CCCC1 | – | 118% (inactive) |
| O=C(O)C(=O)Nc1cccc(C2=NN=N[N]2)c1 | – | 116% (inactive) |
| CNC(=O)c1ccc(Nc2cc(Nc3ccccc3S(=O)(=O)C(C)C)c3cc[nH]c3n2)nc1 | 1.32 µM (active) | – |
| O=C1c2c(O)cccc2[C@@H]([C@@H]2O[C@H](CO)[C@@H](O)[C@H](O)[C@H]2O)c2cc(CO)cc(O)c21 | – | 111% (inactive) |
| COc1cc2c(Nc3ccc(Cl)c(Cl)c3F)ncnc2cc1OCC1C[C@@H]2CN(C)C[C@H]2C1 | 8.33 µM (active) | – |
| OC[C@H]1OC(O)C[C@@H](O)[C@H]1O (stereo not given in full) | – | 111% (inactive) |

| SMILES | Potency | viability, % of control |
| --- | --- | --- |
| CCOc1cc2c(c(F)c1OCC)C(=N)N(CC(=O)c1cc(N3CCOCC3)c(OC)c(C(C)(C)C)c1)C2 | 8.33 µM (active) | – |
| Cc1cnc(Nc2ccc(N3CCN(C)CC3)cc2)nc1Nc1cccc(S(=O)(=O)NC(C)(C)C)c1 | 5.26 µM (active) | – |
| CC(=O)C1=C(O)C=C2Oc3c(C(C)=O)c(O)c(C)c(O)c3C2(C)C1=O (stereo not given) | – | 103% (inactive) |
| COC[C@H](NC(=O)c1cnc(C)s1)C(=O)N[C@@H](COC)C(=O)N[C@@H](Cc1ccccc1)C(=O)[C@@]1(C)CO1 | 0.0418 µM (active) | – |
| CC[C@H]1OC(=O)[C@H](C)[C@@H](O[C@H]2C[C@@](C)(OC)[C@@H](O)[C@H](C)O2)[C@H](C)[C@@H](O[C@@H]2O[C@@H](C)C[C@H](N(C)C)[C@@H]2O)[C@](C)(O)C[C@@H](C)C(=O)[C@H](C)[C@@H](O)[C@]1(C)O | – | 108% (inactive) |
| NC(=O)c1ncn([C@@H]2O[C@H](CO)[C@@H](O)[C@@H]2O)c1N | – | 122% (inactive) |
| CC(C)OC(=O)[C@H](C)N[P@](=O)(OC[C@H]1O[C@@H](n2ccc(=O)[nH]c2=O)[C@](C)(F)[C@H]1O)Oc1ccccc1 | – | 100% (inactive) |
| Cc1onc(-c2ccccc2)c1C(=O)N[C@@H]1C(=O)N2[C@@H](C(=O)O)C(C)(C)S[C@@H]12 | – | 132% (inactive) |
| OCc1ccccc1O[C@@H]1O[C@H](CO)[C@H](O)[C@H](O)[C@H]1O | – | 107% (inactive) |
| Nc1nc(=O)n([C@H]2C[C@H](O)[C@@H](CO)O2)cc1F | – | 125% (inactive) |
| CC(=O)N[C@H]1[C@@H]([C@H](O)[C@H](O)CO)OC(C(=O)O)=C[C@@H]1N=C(N)N | – | 125% (inactive) |
| Cc1cncc2cccc(S(=O)(=O)N3CCCN(C(=O)CN)C[C@@H]3C)c12 | 1.18 µM (active) | – |
| CC(=O)OCC(=O)[C@@]1(O)CC[C@H]2[C@@H]3CCC4=CC(=O)CC[C@]4(C)[C@@H]3C(=O)C[C@@]21C | – | 122% (inactive) |
| C=CC1=C(C(=O)O)N2C(=O)[C@@H](NC(=O)C(=NO)c3csc(N)n3)[C@H]2SC1 | – | 117% (inactive) |
| CN(C)CC(=O)N1CCC(c2ccc(NC(=O)c3ncc(C#N)[nH]3)c(C3=CCCCC3)c2)CC1 | 26.4 µM (active) | – |
| C[C@]12CCC(=O)C=C1[C@@H]1CC1[C@H]1[C@H]3[C@@H]4C[C@H]4[C@@]4(CCC(=O)O4)[C@@]3(C)CC[C@H]12 (stereo not given in full) | 11.8 µM (active) | – |
| Cn1cc(-c2ccc3ncc(Cc4ccc5ncccc5c4)n3n2)cn1 | – | 93.8% (inactive) |
| C=C1CCC2[C@](C)(CO)C(O)CC[C@]2(C)C1CC=C1C(=O)OCC1O (stereo not given in full) | – | 106% [at 92.2 µM] (inactive) |
| Cc1ncc(-c2ccnc(Nc3ccc(S(C)(=O)=O)cc3)n2)n1C(C)C | 4.69 µM (active) | – |
